MITF inh – blocks human microphthalmia-associated transcription factor | AID 1259374 | AlphaScreen MITF homodimerization, bead proximity signal | inhibition, % at 2.6 µM | actives 0.91% (n = 650,000); in the data active = inhibition above about 50%
FBW7 act – human FBW7 E3 ligase activation, primary screen; AID 1259310; Q969H0; normalized activity (activation), % at 26.1 µM; AlphaScreen FBW7–phospho-cyclin E peptide binding, activator screen; actives 0.13% (n = 650,000); in the data active = normalized activity above about 1.9%;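 note: purified mutant Fbw7 with reduced substrate affinity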
TEAD-YAP inh – TEAD-YAP interaction inhibition | HEK-TIYL cells, TEAD-Gal4/YAP UAS-luciferase luminescence | inhibition, % at 9.12 µM | actives 1.4% (n = 640,000); in the data active = inhibition above about 32%
GPR151 ag – activators of human GPR151; Q8TDV0; PathHunter beta-arrestin GPR151 cells, luminescence; activation, % at 11.2 µM; actives 1% (n = 650,000); AID 1508602; in the data active = activation above about 4.9%
GPR151 confirm – confirmation of human GPR151 activators; shares compounds with GPR151 ag; 6,700 tested, under 10 active; GPR151 PathHunter beta-arrestin cells, luminescence, 90 min; % of EA-reagent control over plate median; activation, % at 11.2 µM;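 active = mean percent activation across replicates above the confirmation screen cutoff of 4.91%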
GPR119 ag – GPR119 activation, counter-screen for GPR151 activators | shares compounds with GPR151 ag | GPR119 PathHunter beta-arrestin cells, luminescence, 90 min; 0 = compound-well median, 100 = enzyme-acceptor control | activation, % at 11.2 µM | actives 0.3% (n = 6,700) | AID 1508611;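 active = mean percent activation in the counterscreen above 29.09%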;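 note: counterscreen on off-target GPR119 to flag nonselective hits from the GPR151 activator screen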
A number is an active result; i = inactive; nt = no result shown; ! = not active in a repeat. Hits are enriched below; roughly 3.5% of the tested compounds scored in any of these assays.

SMILES	MITF inh	FBW7 act	TEAD-YAP inh	GPR151 ag	GPR151 confirm	GPR119 ag
Cc1cc(NCCN2CCOCC2)nc(Cl)n1	i	i	i	6.2	i	i
CC(C)NCC(O)COc1cccc2ccccc12 (centres undefined)	i	i	i	5.5!	i	i
O=c1nc2s/c(=C\c3ccc(-c4ccc(F)cc4F)o3)c(=O)n2c2sc3c(c12)CCCC3	i	i	i	5.0	i	i
CCCC(=O)Nc1nn2c(-c3cccc(OC)c3)nnc2s1	i	i	i	5.2	i	i
CC(C)CCCC(C)C1CCC2C3CC=C4CC(OC(=O)Oc5ccc(F)cc5)CCC4(C)C3CCC12C (centres undefined)	i	i	i	i	nt	nt
CC(=O)NCC(=O)N1CCC(c2nc(-c3ccncc3)ncc2-c2cccc(C)c2)CC1	i	i	i	i	nt	nt
CC(C)CC1=NN(C(=O)C(=O)NCCc2ccccc2)C(O)(C(F)(F)F)C1 (centres undefined)	i	i	i	5.5	i	i
CCC(=O)N1c2ccccc2NC2=C(C(=O)CC(C)(C)C2)C1c1ccc(N(CC)CC)cc1 (centres undefined)	i	i	i	i	nt	nt
COc1ccc(C(=O)Oc2c(Cl)cc(/C=C3\SC(N)=NC3=O)cc2OC)cc1	i	i	i	8.2	i	i
CCOC(=O)c1cccc(NC(=O)C(CCSC)NC(=O)C2CCC(C)CC2)c1 (centres undefined)	i	i	i	i	nt	nt
COc1ccc(/C=C(\NC(=O)c2ccccc2)C(=O)NN)c(OC)c1	i	i	i	i	nt	nt
COc1ccc(CN2CCN(C(=O)c3ccccc3)CC2)c(OC)c1OC	i	i	i	i	nt	nt
O=C(NCc1ccccc1)N1CCN(Cc2nc(-c3ccccc3)cs2)CC1	i	i	i	i	nt	nt
O=C(CCN1CCN(C2c3ccccc3-c3ccccc32)CC1)Nc1ccccc1F	i	i	i	5.1	i	i
Cc1ccccc1CN1CCN(Cc2cccc(OCCO)c2)CC1CCO (centres undefined)	i	i	i	5.9	i	i
COc1ccc(CNc2nc(Nc3ccc(N4CCOCC4)cc3)nc3nc[nH]c23)cc1	i	i	i	i	nt	nt
CN(C)C(=O)CSc1nc2ccccc2n1CC(=O)NC(C)(C)C	i	i	i	i	nt	nt
COc1nc(N(C)S(=O)(=O)c2ccccc2)nc(C)c1Br	i	i	i	i	nt	nt
COc1ccccc1Nc1nc(-c2ccncc2)cs1	i	i	i	i	nt	nt
Cc1ccc(NC(=O)c2n[nH]c3ccccc23)cc1Cl	i	i	i	i	nt	nt
Cc1ccc(CNC(=O)COc2ccccc2C)cc1	i	i	i	7.4	i	i
CCc1ccc2oc(-c3ccc(NC(C)=O)cc3)nc2c1	i	i	i	i	nt	nt
c1nc(N2CCCCC2)c2sc3nc(N4CCOCC4)c4c(c3c2n1)CCCC4	i	i	i	6.2	i	i
O=C1c2ccccc2C(=O)C1(Nc1ccc(Br)cc1)c1ccccc1	i	i	i	6.9	i	i
O=C(N/N=C/c1c(O)ccc2ccccc12)C(=O)N1CCCC1	i	i	i	i	nt	nt
SMILES	MITF inh	FBW7 act	TEAD-YAP inh	GPR151 ag	GPR151 confirm	GPR119 ag
CC(C)OC(=O)c1ccc(SCC2CCCO2)c([N+](=O)[O-])c1 (centres undefined)	i	i	i	9.0	i	i
O=C(CN1CCN(S(=O)(=O)c2ccc(Cl)cc2)CC1)c1ccc(F)cc1	i	i	i	15	i	i
CCOc1ccc(-c2nc(CNC(C)COC)cs2)cc1 (centres undefined)	i	i	i	i	nt	nt
CNC(=O)C(=O)NCCN1CCN(Cc2ccc(Br)cc2)CC1	i	i	i	7.8	i	i
Cc1ccnc(-n2cccc2CN2CCc3c(nc(N4CCCC4)[nH]c3=O)C2)c1	i	i	i	5.0	i	i
COc1ccc(CCNC(=O)c2cccc(Nc3nc4ccccc4n3C)n2)cc1	i	i	i	7.8	i	i
Clc1ccc(Cn2cnc(Cl)c2Cl)cc1Cl	i	i	i	i	nt	nt
CC(=O)c1ccccc1NC(=O)CSc1n[nH]c(N)n1	i	i	i	8.0	i	i
COC(=O)COc1cc(C)cc2oc(=O)c(CC(=O)OC)c(C)c12	i	i	i	6.1	i	i
COc1cccc(C(=O)NCc2nnc(SCC(=O)N3N=C(c4cccs4)CC3c3ccc(C)cc3)n2-c2ccccc2)c1 (centres undefined)	i	i	i	i	nt	nt
Cc1ccc(NC(=O)CCc2c(C)nc3nc(CN)nn3c2C)c(C)c1	i	i	i	i	nt	nt
CCN(CC)CCn1c2ccccc2n2c(C(C)=O)c(C)nc12	i	i	i	i	nt	nt
O=C(NCc1nc(-c2ccncc2)n[nH]1)C(c1ccccc1)C1CCCCC1 (centres undefined)	i	i	i	7.1	i	i
COCCNC(=O)c1ccc(/C=C2\Oc3ccccc3N(C)C2=O)cc1	i	i	i	11	i	i

Screening results: PubChem BioAssay, The Scripps Research Institute Molecular Screening Center
